Data from the supplement of paper PMC9694430.
Values joined by “and” are separate entries in the source; they are usually repeats but may differ in a detail not shown here. Equal entries are not always repeated.

Assays:
Assay in all cases: thermal shift delta Tm vs DMSO control; higher = stronger stabilization (binding)
Settings in all cases: 12.5 µM; protein concentration 2 µM
LOC_OS02G45750-cb003 = system: LOC_OS02G45750-cb003
Method in brief: (§1)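 Thermal shift values come from differential scanning fluorimetry on purified rice kinase domains made in E. coli, with melting temperatures obtained from Boltzmann fits. Samples of 19.5 μl held 2 μM kinase, 100 mM potassium phosphate pH 7.5, 150 mM NaCl, 10% glycerol, 5 × SYPRO Orange and compound in DMSO, and were heated from 25°C to 95°C at 0.05°C/s. Each shift is a triplicate mean relative to the DMSO-only protein sample.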

LOC_OS02G54510-cb004 = system: LOC_OS02G54510-cb004
Method in brief: as §1

LOC_OS03G04050-cb001 = system: LOC_OS03G04050-cb001
Method in brief: as §1

LOC_OS03G12390-cb001 = system: LOC_OS03G12390-cb001
Method in brief: as §1

LOC_OS03G27990-cb004 = system: LOC_OS03G27990-cb004
Method in brief: as §1

LOC_OS03G50450-cb001 = system: LOC_OS03G50450-cb001
Method in brief: as §1

LOC_OS03G50810-cb003 = system: LOC_OS03G50810-cb003
Method in brief: as §1

LOC_OS04G35114-cb001 = system: LOC_OS04G35114-cb001
Method in brief: as §1

LOC_OS04G38480-cb003 = system: T1, LOC_OS04G38480-cb003
T1 sequence (whole entry): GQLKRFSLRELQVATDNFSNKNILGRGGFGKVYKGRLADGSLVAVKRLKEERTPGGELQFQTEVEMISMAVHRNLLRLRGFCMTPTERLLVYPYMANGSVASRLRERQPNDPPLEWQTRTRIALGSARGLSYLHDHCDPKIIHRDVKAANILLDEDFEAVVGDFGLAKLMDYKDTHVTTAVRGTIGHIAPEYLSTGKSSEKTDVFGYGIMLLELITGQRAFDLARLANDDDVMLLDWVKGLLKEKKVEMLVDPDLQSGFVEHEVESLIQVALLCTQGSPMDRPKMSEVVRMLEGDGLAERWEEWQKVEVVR
Method in brief: as §1

LOC_OS04G41100-cb001 = system: T2, LOC_OS04G41100-cb001
T2 sequence (whole entry): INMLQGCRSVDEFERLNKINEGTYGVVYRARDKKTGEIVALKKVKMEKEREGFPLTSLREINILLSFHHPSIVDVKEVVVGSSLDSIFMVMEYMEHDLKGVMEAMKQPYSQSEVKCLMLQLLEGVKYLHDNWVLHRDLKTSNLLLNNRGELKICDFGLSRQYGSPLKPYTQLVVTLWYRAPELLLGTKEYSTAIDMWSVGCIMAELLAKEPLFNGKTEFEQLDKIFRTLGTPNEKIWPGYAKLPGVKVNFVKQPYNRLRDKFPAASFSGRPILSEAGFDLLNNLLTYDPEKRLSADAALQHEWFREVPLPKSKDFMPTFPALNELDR
Method in brief: as §1
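Note: purified Escherichia coli-expressed rice kinase domain construct.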

SMILES	thermal shift delta Tm (LOC_OS02G45750-cb003)	thermal shift delta Tm (LOC_OS02G54510-cb004)	thermal shift delta Tm (LOC_OS03G04050-cb001)	thermal shift delta Tm (LOC_OS03G12390-cb001)	thermal shift delta Tm (LOC_OS03G27990-cb004)	thermal shift delta Tm (LOC_OS03G50450-cb001)	thermal shift delta Tm (LOC_OS03G50810-cb003)	thermal shift delta Tm (LOC_OS04G35114-cb001)	thermal shift delta Tm (LOC_OS04G38480-cb003)	thermal shift delta Tm (LOC_OS04G41100-cb001)
CC(C)(C)Cn1c(N)nc2ccc(-c3[nH]c(C(C)(C)C)nc3-c3ccc(F)cc3)nc21	0.45 °C	0.25 °C	0.52 °C	-0.25 °C	0.28 °C	0.23 °C	0.13 °C	0.02 °C	0.12 °C	0.22 °C
CN(C[C@@H]1COCCO1)S(=O)(=O)Nc1ccc2ccc3ncc(-c4cnn(C)c4)cc3c(=O)c2c1	9.61 °C	0.42 °C	0.37 °C	0.09 °C	1.72 °C	0.44 °C	3.78 °C	7.88 °C	2.89 °C	0.3 °C
C[C@@H]1CCN(C(=O)CC#N)C[C@@H]1N(C)c1ncnc2[nH]ccc12	0.35 °C and 0.85 °C	0.3 °C and 0.25 °C	0.21 °C and 0.74 °C	0.19 °C and 0.26 °C	0.12 °C and 0.5 °C	0.32 °C and 0.68 °C	0.11 °C and 0.63 °C	0.38 °C and 0.48 °C	0.3 °C and 0.6 °C	-0.01 °C and 0.47 °C
OC(c1cc(-c2ccc(Cl)cc2)nc2ccccc12)C1CCCCN1 (stereo not given) [Vacquinol-1]	1.11 °C	-0.34 °C	0.42 °C	0.39 °C	0.57 °C	1.11 °C	0.65 °C	0.88 °C	1.95 °C	0.59 °C
Cc1ccc(C(=O)Nc2ccc(Oc3cc4cnn(C)c4cc3-c3cn[nH]c3)c(F)c2)c(=O)n1-c1ccc(F)cc1	1.6 °C	0.17 °C	1.07 °C	0.61 °C	0.79 °C	1.3 °C	1.13 °C	0.73 °C	3.19 °C	1.32 °C
CCc1nc(C(N)=O)c(Nc2ccc(N3CCC(N4CCN(C)CC4)CC3)c(OC)c2)nc1NC1CCOCC1 [Gilteritinib (ASP2215)]	9.25 °C	3.16 °C	0.4 °C	9.74 °C	8.74 °C	5.63 °C	8.56 °C	11.4 °C	6.15 °C	0.57 °C
Oc1c(F)cc(-c2cnccc2-c2ccc(N3CCOCC3)cc2)cc1F	0.77 °C	0.07 °C	0.28 °C	-0.05 °C	0.11 °C	0.25 °C	0.2 °C	1.09 °C	0.6 °C	0.44 °C
COc1ccc(Cl)c(Nc2nc3ccccc3nc2NS(=O)(=O)c2cccc(NC(=O)C(C)(C)N)c2)c1 [Pilaralisib (XL147)]	1.06 °C	-0.18 °C	0.85 °C	2.37 °C	1.12 °C	1.09 °C	1.54 °C	2.89 °C	2.92 °C	1.52 °C
O=C(Nc1nccs1)C(c1cc(F)ccc1O)N1Cc2ccccc2C1=O (stereo not given)	0.19 °C	0.2 °C	-0.02 °C	-0.36 °C	0.06 °C	-0.38 °C	0.01 °C	0.12 °C	0.41 °C	0.1 °C
NC(=O)c1cnc2[nH]ccc2c1N[C@@H]1[C@@H]2CC3C[C@H]1C[C@@](O)(C3)C2	8.38 °C	2.49 °C	-0.03 °C	7.42 °C	4.38 °C	3.97 °C	4.9 °C	3.87 °C	2.99 °C	1.15 °C
